Data: ChEMBL document CHEMBL4513216, “Probing the Open Global Health Chemical Diversity Library for Multistage-Active Starting Points for Next-Generation Antimalarials” (ACS Infect Dis, 2020)
The whole screen tested about 65,000 compounds, of which about 2,100 (3.2%) showed an effect of 50% or more. The median lay at about -52%. The list comes from a sample in which strong results are over-represented; it also holds similar structures and randomly drawn compounds.

The compounds below were run on Plasmodium falciparum (assay: Screen against P. falciparum Asexual Blood Stage (ABS), at 5uM). Details: tested at 5 uM.
Format: functional, Dd2

Structure (SMILES) | INHIBITION [%]
O=C(C1CCC1)N1CC[C@]2(O)CCN(Cc3ncccn3)C[C@@H]2C1 | -55.6
COCCN1C[C@@H]2CC[C@H]1CN(Cc1ccc3ccccc3n1)C2 | 21.2
CO[C@@H]1CCN(Cc2ccccn2)[C@@H]2CN(Cc3ccco3)C[C@@H]21 | 81.6
CC(Cn1ccnc1)NCc1n[nH]c2c1CCC2 (configuration not stated) | -33
COCCN1CCCC12CCN(c1ncccn1)CC2 | -0.324
O=C(NC1CCC1)[C@H]1C[C@H]2NCCO[C@@H]2C1 | -269
COc1cccc(Nc2nc(-c3ccncc3)nc3c2CNCC3)c1 | 82.2
OC1(c2ccc(F)cc2)CCN(Cc2ccccc2N2CCCC2)CC1 | 71.9
COc1cc(C2(C(=O)NCCn3ccnc3)CCCC2)ccc1C | 50
O=C(Nc1ccccc1)[C@H]1CN2CC[C@H]1C[C@@H]2Cn1cc(CCO)nn1 | -52.4
Fc1ccc(CN2C[C@@H](OCc3ccccn3)[C@H]3COC[C@H]32)cc1 | -62.3
N#Cc1cccnc1NCCNC(=O)N1CCN2CCCCC2C1 (configuration not stated) | -90.5
Cc1nc(CN2CCO[C@H]3[C@@H](Oc4ccccn4)CC[C@@H]32)cs1 | -47
O=C([C@H]1CN(Cc2ccncc2)C[C@H]2OCC[C@@H]12)N1CCCCO1 | -89.5
OCCN1CCC(CNCc2ccc(Br)cc2)CC1 | 86.7
COc1ccc(Cl)cc1CC(=O)N1CCN(CC(C)(C)O)CC1 | -155
CCN(CC)CCNS(=O)(=O)c1cccc(CSC)c1 | 83.4
O=C(C1CC1)N1CCc2c(ncnc2N2CCN3CCCC3C2)C1 (configuration not stated) | -21.1
Cc1ncsc1CN1C[C@@H]2CN(Cc3cccnc3)CCO[C@@H]2C1 | -49.8
c1cnc(N2CCCC3(CCN(CC4CC4)C3)C2)nc1 (configuration not stated) | 61.1
CCS(=O)(=O)N1CC[C@H](OC)[C@H]2CN(Cc3ccncc3)C[C@H]21 | -64.4
COc1ccc(CNC(C)Cn2cccn2)cc1OC (configuration not stated) | -66.8
CCCN1CCC(NC(=O)c2ccc(F)cc2I)CC1 | 71.1
COc1ccc(C(NCc2cccc(O)c2)C2CC2)cc1 (configuration not stated) | 83.6
CCN1C[C@@H]2[C@@H](OC)CCN(S(=O)(=O)c3cccnc3)[C@@H]2C1 | -17.9
CCc1nc(CC(=O)N2CCCC2CN2CCCC2)cs1 (configuration not stated) | -48.9

Structure (SMILES) | INHIBITION [%]
COCCN1CCC12CCN(C(=O)c1ccc(C)nc1)C2 (configuration not stated) | -172
Fc1cccc(CN2CCC(c3cc4ncccc4cn3)CC2)c1F | 89.4
Fc1ccccc1Sc1ccccc1CNC1=NCCN1 | 77.4
Cc1noc(C)c1CN1C[C@@H]2CCCO[C@@H]2[C@H](NS(C)(=O)=O)C1 | -59.8
Cc1ccc(CN2CCC3(CC2)CCN(Cc2ccoc2)CC3)cc1 | 92.7
CCCOc1ccc2ccccc2c1CN1CC[C@@]2(O)CCNC[C@H]2C1 | 93.2
CCN1CCCC12CCN(Cc1cccnc1OC)CC2 | -69.1
c1cncc(N2CC[C@@H]3CN(CC4CC4)C[C@@H]3C2)c1 | 6.94
CC(C)N1CC[C@@H]2OC[C@H](C(=O)Nc3cccnc3)C[C@@H]2C1 | -33.5
c1ccc(O[C@H]2CO[C@@]3(CCCN(Cc4nccs4)C3)C2)nc1 | -90.3
Fc1ccc(OCCNC2CCN(Cc3ccncc3)CC2)c(F)c1 | 74.2
CO[C@H]1CCN(Cc2cccs2)[C@@H]2CN(Cc3ccncc3)C[C@H]12 | 61.5
O=C(N[C@@H]1CN[C@H]2CCCO[C@H]21)c1cccnc1 | -128
CN(C)c1ncc2c(c1C(=O)O)CCN(Cc1ccco1)C2 | -111
CNC(=O)c1ccc2c(c1)C1(CCN(C(C)C)CC1)C(=O)N2 | -45.1
CCOc1ccc(C2SCC(=O)Nc3c2c(=O)[nH]n3C(CC)CC)cc1 (configuration not stated) | -144
CCNC(=O)[C@@H]1CN(Cc2ccccc2)C[C@H]1C(=O)c1ccc(F)cc1 | -30.5
COc1cc(CN2CCCC(Nc3cccc(F)c3)C2)cc(Cl)c1O (configuration not stated) | 91.7
CC(C)(C)n1cc(C(=O)NCCN2CCOCC2)c2cccnc21 | -89.4
CC(N)Cc1ccccc1Sc1ccc(O)cc1 (configuration not stated) | 72.4
O[C@@]1(CNCCCNc2cccnc2)CCCN2CCCC[C@@H]21 | -52.8
CNC(=O)CCN(C)CC1(c2ccc(Br)cc2)CC1 | 87.3
NC(=O)CN1CCC(Nc2ccnc3ccc(Cl)cc23)CC1 | 94.4
CCC(O)Cn1cc(C2=CCN(Cc3cc(O)nc(C)n3)CC2)cn1 (configuration not stated) | -24.6
COc1ccc(C(=O)C2CCCN(Cc3cccc(F)c3)C2)c(OC)c1 (configuration not stated) | 23.9
CC(C)c1nc(CNCC2CCCN2c2cccnn2)cs1 (configuration not stated) | 71.1
